Experimental findings from PubChem BioAssay (EPA / NIEHS) are described below.

Activity calls are given as the source filed them. How the source made its calls: active means hit-call score of the fitted dose curve at least 0.9, where 1 is the maximum; inactive means score below 0.9.

Assay [1] is described as follows: APR_HepG2_CellCycleArrest_24hr: Apredica 24-hour HepG2 Assay for Cell Cycle Arrest (AID 2282905).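 Further: cell cycle arrest scored as ratio of 2N to 4N nuclear DNA content.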 The settings on record: imaging, actives raise or lower the signal. In outline: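 Cell cycle arrest is scored from nuclear DNA content measured by high-content imaging of Hoechst 33342-stained HepG2 cells following 24-hour treatment at ten concentrations up to 200 uM, with DMSO as baseline.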

Assay [2] is described as follows: APR_HepG2_NuclearSize_24hr: Apredica 24-hour HepG2 Assay for Nuclear Size (AID 2282907). Conditions: high-content imaging, actives raise or lower the signal. In outline:
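Compounds in DMSO (final 0.5%) were added to human HepG2 hepatoma cells at ten concentrations up to 200 uM for 24 hr. Fixed nuclei were stained with Hoechst 33342, and nuclear diameter was quantified from automated images.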

Assay [3] can be described thus: APR_HepG2_CellLoss_24hr: Apredica 24-hour HepG2 Assay for Cell Loss (AID 2282908). The settings on record: high-content imaging. The essentials: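 Cell number is quantified by fluorescence imaging of Hoechst 33342-stained nuclei following dosing at 0.39–200 uM in 0.5% DMSO. Curves are fitted in both directions from the DMSO baseline.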
The nature of assay [4]: APR_HepG2_MicrotubuleCSK_24hr: Apredica 24-hour HepG2 Assay for Microtubule CSK Stabilty (AID 2282909). Conditions: HepG2 microtubule cytoskeleton imaging, actives raise or lower the signal. The essentials:
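Steps: dose HepG2 for 24 h (0.39–200 uM, 0.5% DMSO); fix 30 min in 3.7% formaldehyde at room temperature; permeabilize; stain alpha-tubulin 60 min; image microtubule cytoskeleton at 20x. Signal change fitted in both directions relative to DMSO.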

Assay [5] in a line: APR_HepG2_MitoticArrest_24hr: Apredica 24-hour HepG2 Assay for Mitotic Arrest (AID 2282910). Conditions: high-content imaging, actives raise or lower the signal. The essentials: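 HepG2 human liver cells were exposed to compounds at 0.39–200 uM (10 concentrations, duplicate) in 0.5% v/v DMSO for 24 hr, then fixed and immunostained for phospho-histone H3 with Hoechst 33342. Mitotic arrest came from HCS fluorescent imaging, fitted bidirectionally against DMSO.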

A short description of assay [6]: APR_HepG2_MitoMembPot_24hr: Apredica 24-hour HepG2 Assay for Mitochondrial Membrane Potential (AID 2282911). The settings on record: imaging, actives raise or lower the signal. In outline: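 Human hepatoma HepG2 cultures received ten compound concentrations up to 200 uM for 24 hr. Membrane-potential dye signal, captured by automated fluorescence microscopy, was scored for gain or loss against DMSO controls.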

A short description of assay [7]: APR_HepG2_MitoMass_24hr: Apredica 24-hour HepG2 Assay for Mitochondrial Mass (AID 2282912). The settings on record: high-content imaging, actives raise or lower the signal. In outline: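 The liver line HepG2 was dosed in duplicate across a 0.39–200 uM series, with final DMSO held at 0.5% v/v, and harvested at 24 hr. High-content imaging measured mitochondrial dye staining.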

Assay [8] in a line: APR_HepG2_p53Act_24hr: Apredica 24-hour HepG2 Assay for p53 Activation (AID 2282913).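 Further: p53 protein immunofluorescence averaged per cell in HepG2 with Hoechst nuclei.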 Conditions: high-content imaging, actives raise or lower the signal. The essentials: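 Automated fluorescence imaging quantifies p53 immunostaining in HepG2 cells after a 24 hr exposure (0.39–200 uM, duplicate, 0.5% DMSO). Nuclei are located by Hoechst 33342 staining.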
The nature of assay [9]: APR_HepG2_CellCycleArrest_72hr: Apredica 72-hour HepG2 Assay for Cell Cycle Arrest (AID 2282914). Conditions: high-content imaging, actives raise or lower the signal. The essentials:
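Cell cycle arrest in HepG2 was scored from nuclear DNA content after 72 hr compound treatment (0.39–200 uM). Activity, either gain or loss, was fitted against the DMSO baseline.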

Assay [10] in a line: APR_HepG2_CellLoss_72hr: Apredica 72-hour HepG2 Assay for Cell Loss (AID 2282915). Conditions: high-content imaging. In outline: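 HepG2 cells were exposed for 72 hr to compounds at 0.39–200 uM (ten concentrations, duplicate) in 0.5% v/v final DMSO. Nuclei were stained with Hoechst 33342 after 3.7% formaldehyde fixation, imaged at 20x, and counted; fits bidirectional versus DMSO.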

The nature of assay [11]: APR_HepG2_P-H2AX_72hr: Apredica 72-hour HepG2 Assay for H2AX Phosphorylation (AID 2282916).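 Further: phospho-histone H2A.x immunostain intensity per cell marking DNA damage.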 Conditions: imaging, actives raise or lower the signal. In outline:
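Following 72 hr treatment with 0.39–200 uM compound, HepG2 cells were formaldehyde-fixed, permeabilized and stained for phospho-H2A.x; signal was measured by high-content imaging and fitted bidirectionally against DMSO controls.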

Assay [12] can be described thus: APR_HepG2_MitoticArrest_72hr: Apredica 72-hour HepG2 Assay for Mitotic Arrest (AID 2282918). Conditions: high-content imaging, actives raise or lower the signal. In outline:
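Mitotic arrest in HepG2 is scored from phospho-histone H3 staining after 72 hr dosing across 0.39–200 uM, with DMSO at 0.5% v/v. Nuclei are identified by Hoechst 33342 and fluorescence intensity is quantified per cell.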

The nature of assay [13]: APR_HepG2_MicrotubuleCSK_72hr: Apredica 72-hour HepG2 Assay for Microtubule CSK Stabilty (AID 2282919). Conditions: HepG2 microtubule cytoskeleton, high-content imaging, actives raise or lower the signal. In outline:
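HepG2 human liver cells were dosed for 72 h at ten concentrations from 0.39 to 200 uM in duplicate (0.5% v/v DMSO final). Fixed, permeabilized cells were immunostained for alpha-tubulin (Cy5) with a Hoechst counterstain and imaged at 20x.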

Assay [14] is described as follows: APR_HepG2_P-H2AX_24hr: Apredica 24-hour HepG2 Assay for H2AX Phosphorylation (AID 2282920). The settings on record: high-content imaging, actives raise or lower the signal. In outline: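 Signal comes from a FITC-labeled secondary detecting phospho-histone H2A.x in fixed HepG2 cells, quantified by automated imaging at 20x. Dosing ran 24 hr across 0.39–200 uM with 0.5% v/v DMSO.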

A short description of assay [15]: APR_HepG2_StressKinase_72hr: Apredica 72-hour HepG2 Assay for Stress Kinase (AID 2282921). The settings on record: HepG2 stress kinase (phospho-c-Jun) imaging, actives raise or lower the signal. In outline:
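Fluorescence intensity of Cy3-tagged anti-phospho-c-Jun antibody, quantified per cell from Hoechst-defined nuclei across six images per well, served as the read-out following 72 h exposure (0.39–200 uM, 0.5% v/v DMSO).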

Assay [16] is described as follows: APR_HepG2_StressKinase_24hr: Apredica 24-hour HepG2 Assay for Stress Kinase (AID 2282922). Conditions: HepG2 stress kinase (phospho-c-Jun) imaging, actives raise or lower the signal. The essentials:
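HepG2 cells exposed 24 hr to compound at 0.39–200 uM (10 concentrations, duplicate), 0.5% v/v DMSO final. Fixed in 3.7% formaldehyde, permeabilized with Triton X-100, immunolabeled for phospho-c-Jun with Hoechst 33342; HCS fluorescence imaging, bidirectional fit versus DMSO.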

Assay [17] is described as follows: APR_HepG2_p53Act_72hr: Apredica 72-hour HepG2 Assay for p53 Activation (AID 2282923).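 Further: average cellular p53 protein immunofluorescence intensity in HepG2 cells.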 Conditions: high-content imaging, actives raise or lower the signal. In outline: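 HepG2 monolayers receive test compounds in duplicate at ten concentrations (0.39 through 200 uM) for 72 hr. They are then formaldehyde-fixed, antibody-labelled for p53, Hoechst-stained and imaged, with activity fitted bidirectionally versus DMSO.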

Assay [18] is described as follows: APR_HepG2_MitoMass_72hr: Apredica 72-hour HepG2 Assay for Mitochondrial Mass (AID 2282924).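 Further: MitoTracker Red CMXRos stain intensity per cell imaged as mitochondrial mass.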 Conditions: high-content imaging, actives raise or lower the signal. In outline:
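HepG2 cells were exposed for 72 hr to compounds at 0.39–200 uM (ten concentrations, duplicate, 0.5% v/v DMSO final). Live cells were stained with 250 nM MitoTracker Red CMXRos for 30 min, then fixed in 3.7% formaldehyde and imaged by HCS fluorescence.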

The nature of assay [19]: APR_HepG2_NuclearSize_72hr: Apredica 72-hour HepG2 Assay for Nuclear Size (AID 2282925). The settings on record: high-content imaging, actives raise or lower the signal. The essentials:
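HepG2 cells were exposed to compounds at ten concentrations from 0.39 to 200 uM (duplicate, 0.5% DMSO final) for 72 hr. After fixation in 3.7% formaldehyde, nuclei were stained with Hoechst 33342 (2 ug/mL) and imaged at 20x.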

The nature of assay [20]: APR_HepG2_MitoMembPot_72hr: Apredica 72-hour HepG2 Assay for Mitochondrial Membrane Potential (AID 2282917). Conditions: imaging, actives raise or lower the signal. In outline: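 HepG2 cells exposed 72 h to compounds at 0.39–200 uM (0.5% v/v DMSO, duplicates); MitoTracker Red CMXRos 250 nM loaded 30 min before 3.7% formaldehyde fixation, imaged by HCS fluorescence. Bidirectional fit versus DMSO.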

`CC(C)CCCCCCCOC(=O)CCCCC(=O)OCCCCCCCC(C)C`: the molecule was called inactive in assay [1], in assay [2], in assay [3], in [4], in assay [5] and in assay [6]. For the same molecule, the molecule was classed as inactive in assay [7], in [8], in [9], in assay [10], in [11] and in [12]. The molecule was called inactive in assay [13], in assay [14], in assay [15], in assay [16], in assay [17] and in assay [18]. Also, the call in assay [19] was inactive.

A word on the AC50: it is the concentration giving half of the maximal activity seen. In the case of `Nc1ccc(Nc2ccccc2)cc1`, the molecule was classed as inactive in assay [1], in [2], in assay [3], in [4], in assay [5] and in assay [7]. Further, the result in assay [8], in [13], in assay [15], in assay [16], in assay [18] and in assay [19] was inactive. Besides, the AC50 is 54 µM (active) in assay [6]; 13.8 µM (active) in assay [9]; 40.1 µM (active) in assay [10]; 29.9 µM (active) in assay [11]; 42.1 µM (active) in [12]; 17.9 µM (active) in [14]. Moreover, the AC50 in assay [17] was 33.3 µM (active).

For `CCCCCCCCO`, the molecule was called inactive in assay [1], in [2], in assay [3], in [4], in assay [5] and in assay [6]. Further, the result in [7], in [8], in assay [9], in assay [10], in assay [11] and in assay [13] was inactive. The result in [14], in assay [15], in assay [16], in [17], in [18] and in assay [19] was inactive.

Take `Cn1c(=O)cc(Oc2ccc(F)cc2F)c2cnc(NCC(C)(C)O)nc21`: the molecule was classed as inactive in assay [1], in [2], in [3], in assay [4], in [5] and in [6]. Further, the molecule was classed as inactive in assay [7], in assay [8], in [10], in [11], in [20] and in assay [13]. Also, the molecule was called inactive in assay [14], in [15], in [16], in [17], in [18] and in assay [19]. Also, in assay [9], the AC50 is 112 µM (active).

On to `CC(O)CN(CCN(CC(C)O)CC(C)O)CC(C)O` (stereo not given), for which the molecule was classed as inactive in [1], in assay [2], in assay [3], in [4], in assay [5] and in assay [6]. The molecule was classed as inactive in assay [7], in assay [8], in [9], in assay [11], in assay [20] and in assay [12]. Also, the result in assay [13], in assay [14], in assay [15], in assay [16], in [17] and in assay [18] was inactive.

In the case of `O=C(O)c1cc(N=Nc2ccc(S(=O)(=O)Nc3ccccn3)cc2)ccc1O`, the molecule was classed as inactive in assay [1], in [2], in [3], in assay [4], in assay [5] and in [7]. Further, the molecule was called inactive in assay [8], in assay [9], in assay [11], in [12], in assay [13] and in assay [14]. Also, the result in assay [15], in [16], in assay [17] and in assay [18] was inactive. The AC50 in assay [6] was 95.9 µM (active); in assay [20] it was 88.8 µM (active).

For `On1ccccc1=S`, the call in assay [1], in assay [2], in assay [3], in assay [4], in assay [5] and in assay [6] was inactive. For the same molecule, the result in assay [7], in assay [11], in [20], in assay [13], in assay [14] and in assay [16] was inactive. Moreover, the molecule was classed as inactive in [18]. Besides, the AC50 in [8] is 19.6 µM (active); in [9], 8.36 µM (active); in [10] it was 5.34 µM (active); in assay [12] it was 21.5 µM (active); in [15] it was 5.96 µM (active); in [17], 8.59 µM (active).
